USP2a inh: inhibitors of human ubiquitin-specific protease USP2a. USP2 core, Ub-CHOP2 coupled fluorogenic reporter, 485/531. Potency, µM (top dose mostly 38.3 µM), without a hit: at the highest dose activity change, negative = inhibition, hits mostly inhibitors. O75604. hit rate 0.01% among 330,000;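 note: plate controls were DMSO wells for no effect and full inhibition by NEM control for full effect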
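Cell-free coupled assay: 10nM USP2 core preincubated 30min RT with compound in Tris-HCl pH 8.0/CaCl2/CHAPS buffer, then 25nM Ub-CHOP2 and 25nM reporter substrate; fluorescence (Ex 485/Em 531) read after 60min RT, normalized to NEM inhibition, concentration-response curves fitted.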
rTrxR1 inhibitor: blocks rat thioredoxin reductase 1. Potency, µM (titrated, usually from 114 µM), inactives show at the top dose activity change, negative = inhibition, hits mostly inhibitors. AID 588453. recombinant rTrxR1, NADPH fluorescence consumption, selenite substrate. hit rate 1% among 390,000; note: nearly all actives have a fitted effect of over 65% in size
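Rat TrxR1 (90 nM in the dispensed reagent) was pre-reduced with 400 uM NADPH for 5 min at room temperature, then incubated with compound for 15 min. After 400 uM selenite was added, NADPH fluorescence (Ex 340/Em 450 nm) was followed for 8 min.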
GALK inh: inhibitors of human galactokinase; hit rate 0.007% among 270,000; Purified GALK, Kinase-Glo residual ATP luminescence; P51570; Potency, µM (highest dose often 57.5 µM), without a hit: at the top dose activity change, negative = inhibition, usual class: inhibitors
Target sequence (P51570 whole entry, looked up): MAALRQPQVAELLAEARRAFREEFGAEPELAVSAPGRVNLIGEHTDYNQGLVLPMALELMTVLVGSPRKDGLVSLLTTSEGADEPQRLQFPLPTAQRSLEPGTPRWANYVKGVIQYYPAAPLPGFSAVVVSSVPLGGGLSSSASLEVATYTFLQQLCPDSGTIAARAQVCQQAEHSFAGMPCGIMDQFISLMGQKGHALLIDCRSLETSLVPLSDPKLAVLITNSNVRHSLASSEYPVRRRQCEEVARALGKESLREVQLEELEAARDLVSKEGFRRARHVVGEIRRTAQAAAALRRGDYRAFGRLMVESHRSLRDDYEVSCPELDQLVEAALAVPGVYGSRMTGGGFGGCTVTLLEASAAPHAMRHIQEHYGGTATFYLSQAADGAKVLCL
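Compounds were pin-transferred into ATP buffer (35 uM final), then GALK plus galactose (5 nM, 100 uM final) was added. After 1 h at room temperature, Kinase-Glo Plus was added and luminescence read after 10 min.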
RGS4 inh: inhibitors of human regulator of G protein signaling 4. P49798. Transcreener GDP fluorescence polarization, RGS4-accelerated GTP hydrolysis. Potency, µM (top dose mostly 114 µM), inactives show top-dose activity change, negative = inhibition, hits mostly inhibitors. hit rate 0.039% among 390,000; note: nearly all actives have a fitted effect of over 75% in size
Target sequence (P49798 whole entry, looked up): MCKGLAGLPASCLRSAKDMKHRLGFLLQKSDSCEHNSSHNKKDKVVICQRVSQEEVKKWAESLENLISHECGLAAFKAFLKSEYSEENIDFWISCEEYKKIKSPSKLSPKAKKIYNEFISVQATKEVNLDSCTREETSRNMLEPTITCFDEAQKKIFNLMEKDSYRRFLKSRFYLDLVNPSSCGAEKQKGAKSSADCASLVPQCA
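MLSMR compounds (23 nl, pin-transferred) preincubated 10 min at room temperature with a 500nM (2x) first reagent, then RGS4 at 900nM (2x) plus Transcreener GDP mix added; fluorescence polarization (620/688 nm) read before and after 90 min at 30 °C.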
Eya2 phos inh: inhibitors of human Eya2 phosphatase activity; O00167; recombinant Eya2, OMFP fluorescence dephosphorylation (OMFP is methylfluorescein phosphate); Potency, µM (series often up to 76.9 µM), inactives show at the highest dose activity, negative = inhibition, most hits filed as inhibitors; hit rate 0.006% among 330,000; AID 488837
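Eya2 (0.2 uM) preincubated 10 min at ambient with compound, then OMFP substrate added at 50 uM; 10 min reaction in 50 mM HEPES pH 7.5, 50 mM NaCl, 5 uM MgCl2, 0.05% BSA, 1 mM DTT. Fluorescence read at Ex 485/Em 525 nm.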
TrxR1 substrate: is turned over as a substrate by rat TrxR1. O89049. purified TrxR1 substrate turnover, NADPH consumption readout. Potency, µM (doses to about 114 µM), without a hit: at the highest dose activity change, negative = substrate turnover. hit rate 0.01% among 390,000. AID 588456; note: nearly all actives have a fitted effect of over 50% in size
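Rat TrxR1, dispensed at 90 nM, was prereduced with 400 uM NADPH (final) for 5 min at ~22 deg C, then incubated with compound 15 min before 400 uM selenite. A first-read NADPH fluorescence drop versus no-compound background flagged substrates.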
* = called active by the depositor; u = inconclusive; x = no result shown; ! = not active in a repeat; [ ] = dose if it differs, or a comment. In the library only some 1% were active in any assay of this set; here they are far more common. Calls come from the whole dose curve; as a rule, active = well fitted curve in the direction sought with a large enough effect; inconclusive = small, poorly fitted or top-dose-only effect, or another doubt; inactive = no such curve, though single readings can be large; an effect the other way counts as inactive or inconclusive. Unless noted, % is set by controls: 0 for no effect and ±100 for the full control effect; potency is the fitted concentration of half-maximal effect.

SMILES	USP2a inh	rTrxR1 inhibitor	GALK inh	RGS4 inh	Eya2 phos inh	TrxR1 substrate
Cc1cc(C)c(S(=O)(=O)NCC(c2cccs2)S(=O)(=O)c2ccccc2)c(C)c1 (stereo not drawn)	x	2.5µM*	x	-44%	x	5%[57.1 µM]
CCC(=O)Nc1ccc(-c2nnc(SCc3ccccc3)n2C)cc1	x	31%	x	x	x	11%
COCCN(C(=O)CCC(=O)Nc1cc(C)on1)C(C(=O)NC1CCCC1)c1ccccc1C (stereo not drawn)	8%	6%	1%	-20%	1%	7%
CC(Nc1ccc(F)cc1)=[N+](C)CCNS(=O)(=O)c1ccc(Cl)cc1	4%	79µM*	1%	19%	3%	-5%
CN1CCN(c2ccnc(N(C)CCCCCCN)n2)CC1	x	5%	x	x	x	6%
Cc1cccc2c(=O)[nH]c3c(-c4nc(-c5ccc(Cl)cc5)cs4)c(O)cn3c12	x	24%	x	x	x	17%
COc1cc(C(=O)OCCNC(=O)c2cccnc2)cc(OC)c1OC	1%	-7%	x	-1%	-18%	3%[57.1 µM]
COc1ccccc1N1C(=O)C(Cl)=C(Nc2ccccc2O)C1=O	0%	-71%	-2%	u	4%	11%[57.1 µM]
CCS(=O)(=O)c1ncc(Cl)c(C(=O)N2CCN(c3ccc(OC)cc3)CC2)n1	x	3.2µM*	x	u	x	6%
O=C(/C=C\c1ccc(-c2ccccc2)o1)c1ccccc1	0%	10µM*	0%	-44%	-16%	-7%
CN(C)c1ccc(/C=C/c2ccnc3ccc(Cl)cc23)cc1	x	6%	x	x	x	0%
CSc1ncc(Cl)c(C(=O)Nc2ccc(S(=O)(=O)N3CCC(C)CC3)cc2)n1	x	12%	x	-6%	x	-3%
CCOC(=O)c1c(-c2ccc(C)o2)csc1NC(=O)CSc1nncs1	-13%	2.2µM*	-2%	u	-7%	1%[57.1 µM]
CCCC(=O)NC1=C(Cl)C(=O)c2ccccc2C1=O	x	0.4µM*	x	-156%	x	1%[11.4 µM]
Cc1ccc(S(=O)(=O)N2CCN(c3nc(-c4cncs4)nc4ccccc34)CC2)cc1	x	11%	x	8%	x	7%
Oc1cc2cc(-c3csc(-c4ccc(F)cc4)n3)cc3c2n1CCC3	x	27%	x	x	x	6%
C=CCN(CC=C)c1ccc(/C=C/c2ccnc3ccccc23)cc1	x	-10%	x	x	x	-16%
O=C(CCc1ccc(O)cc1)c1c(O)cc(O)cc1O	4%	10µM*	-3%	19µM*!	-3%	5%[57.1 µM]
CCOC(=O)/C=C/C(=O)OCC(=O)Nc1ccc(C)cc1	0%	40µM*	-3%	-32%	8%	14%
COC(=O)C1=C[C@@H](C(=O)OC)C2C3=C(C(=O)C24CCCCC4)[C@H](C)n2c(=O)n(-c4ccccc4)c(=O)n2[C@@H]3C1 (stereo partly drawn)	x	16%	x	8%	x	1%
O=C(CSc1ccc(Cl)cc1)c1ccco1	-2%	45µM*	7%	-48%	5%	6%
Cc1nn2c(-c3ccco3)nnc2c2ccccc12	x	79µM*	-3%	-7%	x	-9%
COc1ccccc1/C=C/c1cnccn1	x	-13%	x	x	x	9%
O=C(CCl)N1CCN(S(=O)(=O)c2ccc3ccccc3c2)CC1	-1%	8.9µM*	-2%	-36%	3%	10%
COc1ccccc1CCNC(=O)C1CCC(=O)N(Cc2ccccc2OC)C1 (stereo not drawn)	0%	u	6%	2%	14%	-11%
SMILES	USP2a inh	rTrxR1 inhibitor	GALK inh	RGS4 inh	Eya2 phos inh	TrxR1 substrate
CCC(=O)N1CCc2cc(Br)cc(S(=O)(=O)N3CCCC(C(=O)Nc4cc(C)ccc4OC)C3)c21 (stereo not drawn)	x	89µM*	x	2%	x	0%
O=C(CSc1nnc(COc2ccccc2)n1Cc1ccco1)NCc1ccco1	0%	11µM*	5%	-43%	30%	5%
CC1(C)Cc2c(C#N)c(OCC(=O)c3ccc(Cl)cc3)nc(-c3ccoc3)c2CO1	3%	-25%	-1%	-33%	-8%	3%
CCCC1(C)C(C#N)(C#N)C1(C#N)C#N	x	u	x	9.5µM*	-7%	11%[57.1 µM]
CN(C)c1ccc(C=O)c(Cl)c1	x	-3%	x	x	x	-11%
O=S(=O)(c1ccc(Cl)cc1)c1nc(-c2ccccc2Br)oc1NCc1ccccc1	x	11%	x	-1%	x	4%
CC1(OC(=O)C2CCCC2)C(=O)C=C2C=C(c3ccsc3)N(CCCCO)C=C2C1=O (stereo not drawn)	-2%	12%[57.1 µM]	4%	3%	-7%	-8%[57.1 µM]
CCOC(=O)C(=Cc1ccc(-n2ccnc2)cc1)C(=O)OCC	-1%	20µM*	1%	u	5%	-1%
CCOc1ccc(C(=O)CCN2CCCCCC2)cc1	2%	0.25µM*	11%	u	-6%	1%
COc1ccc(OC)c(NC(=O)c2nc(S(=O)(=O)Cc3ccc(F)cc3)ncc2Cl)c1	x	0.71µM*	x	u	x	1%
O=S(=O)(c1ccc2nc(-c3ccco3)c(-c3ccco3)nc2c1)N1CCOCC1	-15%	4µM*	3%	u	-2%	4%
Cc1ccccc1-c1nnc2c3ccccc3c(C)nn12	2%	11%	0%	-20%	2%	5%
Cc1cc(C)cc(NC(=O)CCN2C(=O)c3ccccc3Sc3ncccc32)c1	x	25µM*	x	-11%	x	-12%
CC(C)C[C@H](N)c1nnc(S(=O)(=O)Cc2cccc(F)c2)o1	-7%	0.63µM*	-3%	-29%	-9%	11%[57.1 µM]
COc1ccc(N2Cc3ccccc3C2=O)cc1	-1%	4%[57.1 µM]	5%	-2%	-10%	-6%
COC(=O)c1cc(C)nc2c1C(=O)C(=O)C=C2N1CCOCC1	1%	-13%	7.1µM*	-36%	-1%	35µM*
Cc1cccc(OCC(=O)Nc2cc(C)c(O)c(-c3nc4ccccc4o3)c2)c1	x	-20%	x	x	x	-7%
COc1ccccc1NC(CC(=O)c1ccccc1)C(=O)OCC(=O)c1ccc(Br)cc1 (stereo not drawn)	1%	71µM*	x	u	1%	-6%
Oc1cc2c(cc1C(c1ccc(Br)cc1)N1CCCC1)OCO2 (stereo not drawn)	1%	2.5µM*	-4%	u	-12%	-18%[57.1 µM]
O=C1C=CC(=O)N1c1ccc(O)cc1	1%	1.3µM*	0%	u	u	2%
O=C(CC(Nc1ccccc1Cl)C(=O)OCC(=O)c1cccs1)c1ccccc1 (stereo not drawn)	-2%	13µM*	2%	u	-5%	14%
Nc1[nH]c(=S)[nH]c(=O)c1N	x	0%	x	x	x	18%
